PubChem BioAssay (EPA / NIEHS)
Activity calls are given as the source filed them. How the source made its calls: active means hit-call score of the fitted dose curve at least 0.9, where 1 is the maximum; inactive means score below 0.9.

The molecules below were run on growth arrest and DNA damage 45 (GADD45B), GADD45B (gene 4616) (assay: LTEA_HepaRG_GADD45B: Life Technologies and Expression Analysis (LTEA) Assay for growth arrest and DNA damage 45 (GADD45B) using HepaRG (AID 2283461)). Conditions: mRNA level, 48 h; actives raise or lower the signal.
How it was run: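 Differentiated human HepaRG cells in serum-free induction medium exposed 48 h in duplicate to eight concentrations, top 100 uM, half-log steps, 0.5% DMSO. GADD45B mRNA by TaqMan qRT-PCR, normalized to ACTB, GAPDH, POLR2A; bidirectional fit versus DMSO.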

Structure (SMILES) | outcome | AC50
CNC(=O)Oc1cccc2ccccc12 | inactive | 
CCSC(=O)N1CCCCCC1 | inactive | 
COc1ccc(-c2ccccc2)cc1NNC(=O)OC(C)C | inactive | 
CC(C)=CC1C(C(=O)OCc2coc(Cc3ccccc3)c2)C1(C)C (stereo not drawn) | inactive | 
OC(c1ccc(Cl)cc1)(c1ccc(Cl)cc1)C(Cl)(Cl)Cl | inactive | 
COC(=O)NS(=O)(=O)c1ccc(N)cc1 | inactive | 
CC(C)Oc1cccc(NC(=O)c2ccccc2C(F)(F)F)c1 | inactive | 
CS(=O)(=O)c1cc(C(F)(F)F)ccc1C(=O)c1cnoc1C1CC1 | inactive | 
CCOP(=O)(OCC)Oc1nc(Cl)c(Cl)cc1Cl | inactive | 
CCOP(=S)(OCC)Oc1nc(Cl)n(C(C)C)n1 | inactive | 
CCOc1nc(F)cc2nc(S(=O)(=O)Nc3c(Cl)cccc3Cl)nn12 | inactive | 
COP(=S)(OC)SCn1nnc2ccccc2c1=O | inactive | 
CNC(=O)N(C)c1nnc(C(C)(C)C)s1 | inactive | 
Clc1nc(Cl)nc(Nc2ccccc2Cl)n1 | inactive | 
Nc1c(Cl)c(Cl)nc(C(=O)O)c1Cl | inactive | 
Nc1c(Cl)c(F)nc(OCC(=O)O)c1Cl | inactive | 
CC1(C)CCC(=Cc2ccc(Cl)cc2)C1(O)Cn1cncn1 (stereo not drawn) | inactive | 
CSC(=O)c1c(C(F)F)nc(C(F)(F)F)c(C(=O)SC)c1CC(C)C | inactive | 
CCCCC(C#N)(Cn1cncn1)c1ccc(Cl)cc1 (stereo not drawn) | inactive | 
O=C(O)c1c(Cl)ccc2cc(Cl)cnc12 | inactive | 
O=P(O)(O)CCCl | inactive | 
Cc1cnc(C2=NC(C)(C(C)C)C(=O)N2)c(C(=O)O)c1 (stereo not drawn) | inactive | 
CCOC(=O)C(C)OC(=O)c1cc(Oc2ccc(C(F)(F)F)cc2Cl)ccc1[N+](=O)[O-] (stereo not drawn) |  | 32.2 µM (active)
